Screening data deposited in PubChem by National Center for Advancing Translational Sciences (NCATS).
ALOX15 inhib – blocks human 15-lipoxygenase activity | purified 15hLO-1, xylenol orange hydroperoxide absorbance | 1.4% of 74,000 active | P16050 | Potency, µM (highest dose often 57.1 µM), for inactives: at the top dose activity change, negative = inhibition, actives largely listed as inhibitors; note: potency is the fitted concentration of half-maximal effect; % is set by controls: 0 for no effect and ±100 for the full control effect; nearly all actives have a fitted effect of over 55% in size
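Quantitative HTS in 25 mM Hepes pH 7.5 containing 0.01% Triton X-100: human 15hLO-1 at 40 nM, arachidonic acid at 50 uM, 6 min turnover. Product quantified via ferrous oxidation/xylenol orange, 573:405 nm absorbance ratio.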
UbGFP stabilizer – proteasome inhibitors stabilizing ubiquitin-GFP reporter | AID 526 | Potency, µM (series often up to 45.9 µM), for inactives: at the highest dose activation (GFP accumulation), usual class: activators | Ubiquitin-GFP reporter cells, proteasome inhibition, GFP fluorescence; response scale: untreated = 0%, 10 µM MG-132 = 100% | 67,000 tested, under 10 active; active = well fitted activation curve with a large enough effect, not every such curve was filed as active; inconclusive = small, poorly fitted or top-dose-only effect, or another doubt; inactive = no such curve, though single readings can be large or run the other way; note: potency is the fitted concentration of half-maximal effect
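GFP accumulation read-out: laser plate cytometry counting ubiquitin(G76V)-GFP-expressing U2OS cells after 4 hr compound exposure at 37 °C. Titrations spanned 46 uM to 2.9 nM; 0% = basal, 100% = 10 uM MG-132; concentration-response curves fitted.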
HBB splice mod – hemoglobin beta splicing modulation; HBB splicing reporter cell assay, activation; EGFP reporter with mutant IVS2-654 intron; response scale: normalised to 500 nM splice-correcting PNA; Potency, µM (titrated, usually from 46.1 µM), for inactives: at the highest dose activation, usual class: activators; 0.06% of 65,000 active; AID 925; note: potency is the fitted concentration of half-maximal effect; 0% is about no effect
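Compounds were applied for 2 days to HeLa EGFP-654 cells, 500/well in Optimem with 2% FCS. The reporter's EGFP is disrupted by mis-splicing of beta-globin intron IVS2-654. Readout: summed well GFP fluorescence from 488 nm laser scanning; reference was 500 nM antisense […] 654 PNA.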
Epigenetic mod – epigenetic modulators derepressing GFP locus in mouse cells | mouse C127i GFP locus derepression, cytometry, 30 h | 0.09% of 68,000 active | Potency, µM (highest dose often 46.1 µM), for the others: at the highest dose GFP derepression (activation) | AID 597; note: % of control where 0% means no effect
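Read-out is the number of GFP-positive cells, scored as fluorescent objects 20 to 120 um wide, reflecting derepression of a silenced CMV-GFP reporter in murine C127i cells after 30 h compound exposure at 37 C.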
ALOX15B inhib – 15-hLO-2 (ALOX15B) enzyme inhibition | O15296 | 0.56% of 110,000 active | purified 15hLO-2, xylenol orange hydroperoxide absorbance | AID 881 | Potency, µM (highest dose often 57.1 µM), inactives show at the top dose activity change, negative = inhibition, most hits filed as inhibitors; note: potency is the fitted concentration of half-maximal effect; % is set by controls: 0 for no effect and ±100 for the full control effect; nearly all actives have a fitted effect of over 60% in size
Target sequence (O15296 whole entry, looked up): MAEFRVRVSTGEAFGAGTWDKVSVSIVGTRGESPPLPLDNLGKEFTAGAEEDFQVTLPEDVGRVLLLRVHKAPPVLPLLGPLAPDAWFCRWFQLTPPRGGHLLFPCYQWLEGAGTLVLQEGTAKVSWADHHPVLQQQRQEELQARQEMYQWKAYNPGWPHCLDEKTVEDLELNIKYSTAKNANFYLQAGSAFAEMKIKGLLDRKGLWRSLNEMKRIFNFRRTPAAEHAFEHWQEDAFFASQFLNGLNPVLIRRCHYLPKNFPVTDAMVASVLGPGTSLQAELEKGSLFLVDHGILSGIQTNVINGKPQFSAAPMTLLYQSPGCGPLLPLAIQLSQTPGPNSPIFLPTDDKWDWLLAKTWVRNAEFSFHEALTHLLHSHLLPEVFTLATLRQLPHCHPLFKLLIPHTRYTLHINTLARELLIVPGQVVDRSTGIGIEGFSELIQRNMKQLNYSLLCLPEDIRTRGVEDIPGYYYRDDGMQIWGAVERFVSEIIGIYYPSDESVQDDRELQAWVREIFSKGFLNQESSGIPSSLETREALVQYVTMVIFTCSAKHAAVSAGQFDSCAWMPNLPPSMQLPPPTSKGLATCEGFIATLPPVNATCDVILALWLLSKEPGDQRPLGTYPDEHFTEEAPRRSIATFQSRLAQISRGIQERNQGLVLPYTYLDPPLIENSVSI
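Screening format was qHTS against 50 nM purified 15hLO-2 in Hepes pH 7.5 with detergent. Activity follows hydroperoxide formation from 45 uM arachidonic acid, measured as 573:405 nm absorbance ratio of the ferric-xylenol orange complex.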
Tau filament bind – tau filament binding. P10636. recombinant tau filaments, thioflavin S fluorescence, 15 h; filaments grown with octadecylsulfate alongside compound. Potency, µM (top dose mostly 57.1 µM), for inactives: at the top dose activity change, negative = inhibition. 2% of 71,000 active;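 note: potency is the fitted concentration of half-maximal effect; % is set by controls: 0 for no effect and ±100 for the full control effect; actives lower thioflavin S fluorescence by blocking filaments or displacing dye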
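Assay mix: 1 uM His-tagged tau, 30 uM sodium octadecylsulfate, thioflavine S dye in HEPES/NaCl/DTT buffer. Compound is added prior to the inducer. Fluorescence after 15 h at 37 C.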
* = called active by the depositor; i = inactive; u = inconclusive; x = not tested or not shown; [ ] = dose if it differs, or a comment. The list is not random: actives were taken first. Their share in the collection is about 2.3%. Unless noted, calls come from the whole dose curve; as a rule, active = well fitted curve in the direction sought with a large enough effect; inconclusive = small, poorly fitted or top-dose-only effect, or another doubt; inactive = no such curve, though single readings can be large; an effect the other way counts as inactive or inconclusive.

SMILES	ALOX15 inhib	UbGFP stabilizer	HBB splice mod	Epigenetic mod	ALOX15B inhib	Tau filament bind
CCN(CC)C(=O)CSc1ncnc2c(-c3cccs3)nsc12	-11%	0%	x	2%	-13%	20µM*
CCC[C@@H]1O[C@@H]2C[C@@H]3[C@@H]4CCC5=CC(=O)C=C[C@@]5(C)[C@H]4[C@H](O)C[C@@]3(C)[C@@]2(C(=O)CO)O1	x	-5%	0%	1%	x	-8%
Oc1ccc2c(c1)oc1cc(O)ccc12	13µM*	-1%	-5%	5%	-24%	-19%
O=Nc1c(-c2c(O)[nH]c3ccccc23)[nH]c2ccccc12	u	3%	1%	-1%	10%	0.4µM*
Cc1c(C(=O)N(C)C2CCCCC2)sc2nc3ccc(N)cc3n12	x	x	x	x	7%[0.0915 µM]	x
COc1ccc2c(c1)[n+]([O-])c(/C(C)=N/NC(N)=S)c(C)[n+]2[O-]	-7%[11.4 µM]	9%[9.17 µM]	0%[9.22 µM]	0%[9.22 µM]	-3%[11.4 µM]	-22%[11.4 µM]
CC[C@H](C)[C@@H]1O[C@]2(CC[C@@H]1C)C[C@H]1C[C@H](CC=C(C)[C@@H](O[C@H]3C[C@H](OC)[C@H](O[C@H]4C[C@H](OC)[C@H](O)[C@H](C)O4)[C@H](C)O3)[C@@H](C)C=CC=C3CO[C@@H]4[C@@H](O)C(C)=C[C@H](C(=O)O1)[C@@]34O)O2	-11%	-5%	-2%	0%	-8%	-8%
CC(C)(CCc1nc2ccccc2[nH]1)C(=O)O	6%[11.4 µM]	-3%[9.17 µM]	1%[9.22 µM]	4%[9.22 µM]	0%[11.4 µM]	3%[11.4 µM]
CC(C)C1=CC2=CC[C@@H]3[C@@](C)(C(=O)O)CCC[C@]3(C)C2CC1 (some centres undefined)	7.9µM*	x	x	x	0%	x
Cc1nc(N)sc1-c1csc(Nc2ccccc2)n1	u	4%	-1%	4%	15%	20µM*
Cc1cc2cc(CN3C(=O)c4ccccc4C3=O)ccc2n1C	u	-9%	-1%	4%	x	20µM*
CCCCCCC(=O)O	-2%	x	1%	x	0%	0%
Cc1ccccc1Cn1nc(C)c(NC(=O)c2cc3nc(-c4ccco4)cc(C(F)(F)F)n3n2)c1C	u	-2%	x	-3%	-8%	7.9µM*
COc1ccc(-c2cnc(N)nc2-c2ccc(OC)cc2O)cc1	-18%	3%	0%[57.5 µM]	0%	16%	u
Cc1ccccc1C	3%	x	1%	x	-8%	-10%
c1ccc(-c2cc3c(ccc4nonc43)nn2)cc1	7%[11.4 µM]	10%[9.17 µM]	-1%[0.0738 µM]	-3%	-2%	3.2µM*
Fc1cccc(-n2c(-c3ccco3)nc3nc4ccccc4nc32)c1	u	x	-2%[0.369 µM]	7%	-27%	117%
CCc1ccc(S(=O)(=O)Nc2ccc(O)c(C(=O)O)c2)cc1	-6%	x	x	x	x	x
N#C/C(=C\c1ccc(O)c(O)c1)C(=O)Nc1ccccc1	3.2µM*	-8%	1%	3%	u	25%
CCN(CC)C(=O)CSc1nc2cc3c(cc2c(=O)n1Cc1ccc2c(c1)OCO2)OCO3	0%	-2%	-1%[0.369 µM]	11%	-4%	0%
CN1C=CC=C/C1=C1\SC(=S)N(c2ccccc2)C1=O	x	x	x	x	-21%	x
Cc1onc(-c2ccccc2)c1C(=O)Nc1ccc2c(c1)OCO2	0%	u	0%[9.22 µM]	4%	1%	16µM*
Cc1ccc(NC2c3ncccc3C(=O)N2c2ccccc2C)cc1C (centres undefined)	25µM*	-3%	3%	-2%	u	u
O=C(O)[C@@H]1[C@@H]2C[C@@H]3[C@@H](OC(=O)[C@@H]31)[C@H]2Br	-1%[11.4 µM]	0%[9.17 µM]	1%[9.22 µM]	2%[9.22 µM]	-6%[11.4 µM]	-14%[11.4 µM]
O=C(CSc1nnc2ccccn12)c1ccc(OC(F)F)cc1OC(F)F	-43%	0%	0%[57.5 µM]	0%	3%	13µM*
COc1ccc2[nH]cc(CCNc3cc(-c4c(C)noc4C)ncn3)c2c1	u	-5%	0%	0%[9.22 µM]	-9%	-27%
CCOC(=O)c1cc2c(=O)n3ccccc3nc2n(Cc2ccccc2)c1=N	-9%	2%	3%	-1%	-14%	1.6µM*
